Assay outcomes from PubChem.
Shiga toxin inh – inhibitors of Shiga toxin in Vero cells | 290,000 compounds, 9.2% hits | Vero cells, Shiga toxin protein synthesis inhibition reporter | inhibition, % at 38.7 µM; in the data active = inhibition mostly above about 28%, no sharp cut-off; inactive = mostly below about 43%; also: 0% is about no effect
LmPK inhibitor – LmPK (Leishmania mexicana) enzyme inhibition; Q27686; purified LmPK, Kinase-Glo ATP luminescence, 1 h; Potency, µM (series often up to 57.5 µM), for inactives: at the top dose activity change, negative = inhibition, usual class: inhibitors; 290,000 compounds, 0.37% hits; also: potency is read from the fitted curve at half-maximal effect; % is scaled to controls: 0 for no effect and ±100 for the full control effect
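Purified LmPK (0.1 nM) with 0.5 mM PEP and 0.1 mM ADP in imidazole buffer pH 7.2 with MgCl2/KCl, 1 h at room temperature. ATP formed was read by luciferase luminescence and normalized to no-enzyme and uninhibited controls.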
Giardia FBPA inh – blocks Giardia fructose-bisphosphate aldolase activity. 290,000 compounds, 0.71% hits. A8B2U2. Potency, µM (titrated, usually from 59.6 µM), for the others: at the highest dose activity, negative = inhibition, most hits filed as inhibitors. AID 2451. purified Giardia FBPA; also: potency is read from the fitted curve at half-maximal effect; % is scaled to controls: 0 for no effect and ±100 for the full control effect; nearly all actives have a fitted effect of over 55% in size
Target sequence (A8B2U2 whole entry, looked up): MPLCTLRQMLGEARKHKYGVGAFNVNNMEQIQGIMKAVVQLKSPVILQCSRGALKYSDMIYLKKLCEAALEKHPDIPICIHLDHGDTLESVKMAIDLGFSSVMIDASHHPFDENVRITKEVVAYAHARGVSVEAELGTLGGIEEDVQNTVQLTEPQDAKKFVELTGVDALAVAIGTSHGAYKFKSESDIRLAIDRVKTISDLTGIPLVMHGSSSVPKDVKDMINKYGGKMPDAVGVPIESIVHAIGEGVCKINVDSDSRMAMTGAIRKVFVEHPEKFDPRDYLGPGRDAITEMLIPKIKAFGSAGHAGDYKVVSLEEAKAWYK
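Giardia FBPA (40 nM reagent) was preincubated 10 min at RT with compound (up to 57.5 uM final), then substrate plus GAPDH/TPI/NAD/arsenate coupling system with diaphorase/resazurin was added; resorufin fluorescence (525/598 nm) was read after 20 min.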
Cycloheximide cs – counter-screen hit for Shiga toxin inhibitors, cycloheximide; cell reporter, cycloheximide protein synthesis inhibition counterscreen; max response, %; 300,000 compounds, 12% hits; in the data active = max response mostly above about 13%, no sharp cut-off; inactive = mostly below about 14%; also: read at 38.3 µM for the half of the compounds with a filed dose; 0% is about no effect
RE007 growth inh – less growth of the S. pombe RE007 Vpr strain; S. pombe RE007 Vpr strain, BacTiter-Glo ATP luminescence, 24 h; Potency, µM (highest dose often 92.2 µM), without a hit: top-dose activity change, negative = less growth, most hits filed as inhibitors; 360,000 compounds, 0.21% hits; AID 651644; active = well fitted falling curve with a large enough effect; inconclusive = small, poorly fitted or top-dose-only effect; inactive = no such curve, though single readings can be large or run the other way; also: potency is read from the fitted curve at half-maximal effect; % is scaled to controls: 0 for no effect and ±100 for the full control effect; nearly all actives have a fitted effect of over 50% in size
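Fission yeast RE007 carrying one integrated HIV-1 vpr copy, seeded at OD 0.01 in PMG+AL medium with 23 nL pinned compound. Grown 24 h at 30 degrees; viability read by BacTiter-Glo luminescence after 5 min.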
Tb PYK inh – inhibitors of Trypanosoma brucei pyruvate kinase; Q57TT1; TbPYK enzyme, Kinase-Glo Plus ATP luminescence, 45 min; Potency, µM (highest dose often 76.8 µM), for the others: at the highest dose activity, negative = inhibition, actives largely listed as inhibitors; 410,000 compounds, 0.12% hits; AID 624173; also: potency is read from the fitted curve at half-maximal effect; % is scaled to controls: 0 for no effect and ±100 for the full control effect; nearly all actives have a fitted effect of over 50% in size
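Luminescent Kinase-Glo Plus end-point after 45 min room-temperature reaction of T. brucei pyruvate kinase started with 130 uM ADP (final). Buffer TEA 50 mM pH 7.2 with KCl, MgCl2, BSA, Tween-20; titration-based qHTS with fitted concentration-effect curves.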
Starred values were filed as active, the others as inactive; u = inconclusive; x = no result given; + = active, no number; ! = not active in a repeat; [ ] = remark or other dose. This excerpt belongs to a sample that is enriched for hits. Unless noted, calls follow the shape of the dose curve; as a rule, active = well fitted curve in the direction sought with a large enough effect; inconclusive = small, poorly fitted or top-dose-only effect, or another doubt; inactive = no such curve, though single readings can be large; an effect the other way counts as inactive or inconclusive.

SMILES	Shiga toxin inh	LmPK inhibitor	Giardia FBPA inh	Cycloheximide cs	RE007 growth inh	Tb PYK inh
O=C(Nc1ccc(N2CCOCC2)cc1)c1c(F)cccc1Cl	35	-2%	-5%	11	59%	0%
Clc1ccc2nc(CSc3nnc4ccccn34)cn2c1	92*	-8%	0%	38*	1%	-13%
COc1cc(OC)cc(C(=O)Nc2nnc(SCC(=O)NCc3ccco3)s2)c1	97	-8%	x	34*	-4%	-4%
Cc1nc2cc(Cc3ccccc3)ccc2o1	x	x	x	x	16%	-2%
COc1ccc(CNC(=O)Nc2ccc(C)c(C)c2)cc1	32	0%	-2%	33*	21%	2%
Cc1csc(NC(=O)c2ccc(S(C)(=O)=O)cc2)n1	72*	3%	-5%	40*	-8%	4%
CC(C)c1ccc(/C=C/C(=O)Nc2nncs2)cc1	33*	-9%	1%	49*	36%	-8%
O=C(Nc1nc2ccccc2[nH]1)C1CCN(S(=O)(=O)c2cccs2)CC1	13	0%	-6%	14*	33%	5%
CCOC(=O)c1cnc2c(N=Nc3ccccc3)c(N)nn2c1N	48	4%	1%	41*	9%	1%
Cc1ccc(CNC(=O)C2CC(c3cccc([N+](=O)[O-])c3)=NO2)o1 (configuration not stated)	64*	0%	0%	33*	5%	-7%
Cc1ccc2c(c1)N=C(c1ccc(Cl)cc1)CO2	56*	u	0%	53*	-7%	-8%
O=C(COc1cccc(NC(=O)c2ccco2)c1)c1ccc(F)cc1	25*	2%	2%	15*	u	-3%
O=[N+]([O-])c1cccc(COc2ccccc2CN2CCCC2)c1	x	x	x	x	-18%	0%
CCOC(=O)/C(C#N)=C/c1ccc(SC)cc1	34	-1%	-21%	27	14%	2%
CCN1CCN(C(CNS(=O)(=O)c2cccs2)c2cccnc2)CC1 (configuration not stated)	-12	-4%	-1%	-3	-3%	1%
O=C(CNC(=O)c1cccnc1)N/N=C/c1ccc(O)cc1O	2	-1%	-12%	13*	13%	-11%
CC(=O)Oc1ccc2occ(C(=O)c3ccccc3)c2c1	x	x	x	x	u	-5%
Cc1ccc(-n2nc(C)c3c2OC(N)=C(C#N)C3c2ccc(C)o2)cc1 (configuration not stated)	92*	-5%	u	48*	7%	-7%
Nc1ccc(-c2nc3ccc([N+](=O)[O-])cc3[nH]2)cc1	52	-19%	-6%	63*	-21%	0%
COc1cc(C=NOC(=O)Nc2ccccc2)cc(OC)c1OC	x	x	x	x	-8%	5%
CC(C)c1ccc(N(CC(=O)N2CCN(Cc3ccccc3)CC2)S(C)(=O)=O)cc1	-9	0%	0%	1	5%	9%
COc1ccc(C)cc1NC(=O)N(Cc1ccc(C)o1)C1CCN(C(C)=O)CC1	x	x	x	x	x	-6%
O=CNc1c(Cl)cc2c(c1Cl)Cc1cc([N+](=O)[O-])ccc1-2	x	x	x	x	-6%	-1%
COc1ccc(-c2c(C#N)c(N)nc3c2CCC3)cc1	15	4%	1%	20*	-10%	4%
CNc1nnc(-c2cc3ccccc3oc2=O)s1	83*	-19%	3%	38*	-13%	2%
SMILES	Shiga toxin inh	LmPK inhibitor	Giardia FBPA inh	Cycloheximide cs	RE007 growth inh	Tb PYK inh
CC(=O)N1N=C2c3ccccc3CCC2C1c1ccc(F)cc1 (configuration not stated)	-9	2%	6%	-1	17%	0%
CCSc1nnc(NC(=O)Cc2cc(OC)c(OC)c(OC)c2)s1	-11	1%	8%	1	15%	1%
CC(C)C1C(=O)N(Cc2cn(Cc3ccco3)nn2)CCS(=O)(=O)N1Cc1ccc(-c2ccc(F)cc2)cc1 (configuration not stated)	x	x	x	x	2%	-3%
CCCCOC(=O)Nc1ccc(S(=O)(=O)Nn2cnnc2)cc1	19	-7%	8%	-2	5%	4%
COc1ccc(/C=N/Nc2nc3ccccc3c(=O)n2-c2ccccc2)cc1OC	24	-14%	-14%	21*	u	-8%
Cc1ccc(NC(=O)CSCC(=O)NCCc2ccccc2)cc1	-4	-2%	x	2	4%	-9%
O=C(Nc1ccc(C(=O)N2CCCCC2)cc1)c1cccs1	68*	-17%	-2%	19*	u	-18%
Cc1sc(NC(=O)c2ccco2)c(C(Nc2ccccn2)c2ccccc2)c1C (configuration not stated)	25	0%	-1%	13*	2%	-12%
CNC(=S)N1CCN(c2nc3ccccc3s2)CC1	69*	9%	3%	46*	2%	0%
CN=C(NC)NCc1ccccc1	x	x	x	x	x	14%
Cc1ccc(N2CCN(C(=O)c3c(C)oc4ncnc(N5CCCCC5)c34)CC2)c(C)c1	x	x	x	x	x	-4%
COc1ccc2c(c1OC)C(=O)N(c1nccs1)C2	66	-16%	-2%	34*	-30%	-5%
COC(=O)c1cc2c(ccn2-c2ccc(F)cc2)n1Cc1ccc(C#N)cc1	-12	-1%	-11%	-3	-2%	4%
O=C(Nc1nccs1)c1ccc2nccnc2c1	45*	-1%	-14%	24*	-1%	15%
O=C(N/N=C/c1cc([N+](=O)[O-])ccc1O)c1c[nH]c2ccccc12	11	4%	9%	-3	3%	7%
CC(=O)Cn1nnc(-c2ccc(C(F)(F)F)cc2)n1	61*	-5%	2%	27*	-9%	-16%
c1ccc(N2CC[C@@]3(CCCNC3)C2)cc1	x	x	-6%	x	x	-8%
O=C1c2cccc3c(O)ccc(c23)C(=O)N1c1ccc(Cl)cc1	+	-1%	u	105*	34%	-6%
CC(C)C(NC(=O)c1ccc(F)cc1)C(=O)NCC1CCCO1 (configuration not stated)	-5	-5%	5%	-2	-10%	2%
O=C(c1nnsc1S(=O)c1ccc(Cl)cc1)N1CCOCC1 (configuration not stated)	64	2%	2%	60*	u	-9%
CCc1cc(C(=O)NC2CCCc3c2cnn3-c2ccc(F)cc2F)no1 (configuration not stated)	x	x	x	x	48%	3%
CC(=S)/C=C1\Sc2ccccc2N1C	-18	-3%	-8%	-2	u	u
CC(=O)c1ccc(NC(=O)c2cnc(N3CCCC3)nc2C)cc1	x	x	x	x	x	-21%
Cc1ccc(C)n1-c1cccc(C(=O)Nc2ccccc2)c1	37	2%	12%	18*	-13%	-25%
